The record followed here is PubChem BioAssay AID504635 (The Scripps Research Institute Molecular Screening Center, 2011).

As usually defined, the inhibition is the drop in the measured response relative to a control, in per cent.

The list shows a part of the results. Active and inactive are the calls of the source. Rule as the data show it: active = inhibition above about 18%; inactive = the rest.

The experiment has as its target Troponin I, cardiac muscle (Homo sapiens) + Troponin T, cardiac muscle (Homo sapiens) + Troponin C, slow skeletal and cardiac muscles (Homo sapiens) (UniProt P19429+P45379+P63316). As to the kind of experiment: cardiac RTF calcium sensitivity inhibitors, confirmation, biochemical, fluorescence readout (AID 504635). The settings on record: reconstituted cardiac thin filaments, at 7.15 µM, active compounds read high.
With `CCCCn1c(=O)c(C(C)=O)c(O)c2ccccc21`, the inhibition is -4.91% (inactive).

In the case of `Cc1cc(NC(=O)CCC(=O)N(CC(=O)NCC2CCCO2)c2ccccc2)no1` (stereo not given), the inhibition is -4.68% (inactive).

With `Cc1ccc(S(=O)(=O)N(CC(=O)Nc2cccc([N+](=O)[O-])c2)Cc2ccc(Cl)cc2)cc1`, the inhibition is -1.82% (inactive).

Take `O=c1ccc2c(-c3ccccc3S(=O)(=O)O)c3ccc(O)c(O)c3oc-2c1O`: the inhibition was 154% (active).

As for `CC1CCCC(NC(=O)COC(=O)[C@@H]2CC(O)CN2S(=O)(=O)c2ccc3c(c2)OCCO3)C1C` (stereo not given in full), the inhibition was -1.77% (inactive).

As to `O=C(O)c1cccc(S(=O)(=O)Nc2ccc(O)cc2Sc2nc3ccccc3s2)c1`, the inhibition is -6.09% (inactive).

In the case of `COc1cc(OC)cc(C(=O)NCC(=O)OCc2csc(-c3ccccc3)n2)c1`, the inhibition is 2.35% (inactive).

Take `COc1cccc(CNC(=O)C(=O)NCCC2CCCCN2S(=O)(=O)c2ccc(C)cc2)c1` (stereo not given): the inhibition is -4.1% (inactive).

Turning to `Cc1ccc(NC(=O)NC2CCCCC2)cc1S(=O)(=O)N1CCOCC1`, the inhibition was -0.15% (inactive).

`C/C(=N\NC(=O)C(N)=O)c1ccc2c(c1)OCCO2`: the inhibition was -2.4% (inactive).

As to `Cc1cccc(N(C(=O)Cc2cccs2)C(C(=O)NC2CCCC2)c2ccsc2)c1` (stereo not given), the inhibition is -3.11% (inactive).

For `COC(=O)CCc1sc(Nc2ccc(Br)cc2)nc1-c1ccc(OC)cc1`, the inhibition is 1.8% (inactive).

With `COC(=O)c1cccc(N(CC(=O)NCC2CCCO2)C(=O)CCC(=O)Nc2cc(C)on2)c1` (stereo not given), the inhibition was -2.6% (inactive).

Turning to `C=CCNC(=O)COC(=O)c1ccccc1C(=O)N(C)C1CCCCC1`, the inhibition was 0.72% (inactive).

For `COc1ccc(NC(=O)CC2COc3ccccc3O2)c(OC)c1` (stereo not given), the inhibition is -2.46% (inactive).
